Assay outcomes as filed in PubChem.
AF4-AF9 inh – inhibitors of AF4 peptide binding to AF9, primary screen, biochemical, AlphaScreen, biotin-AF4 peptide, FLAG-AF9, single point. 350,000 tested, 0.47% active. AID 651704, 2012. Protein AF-9 (Homo sapiens), P42568. inhibition, % at 10 µM;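 active means every replicate reaching a set inhibition limit, whatever the replicate mean, cut at about 25% in these data; inconclusive means mean inhibition reaches that limit but some replicates miss it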
Target sequence (P42568 whole entry, looked up): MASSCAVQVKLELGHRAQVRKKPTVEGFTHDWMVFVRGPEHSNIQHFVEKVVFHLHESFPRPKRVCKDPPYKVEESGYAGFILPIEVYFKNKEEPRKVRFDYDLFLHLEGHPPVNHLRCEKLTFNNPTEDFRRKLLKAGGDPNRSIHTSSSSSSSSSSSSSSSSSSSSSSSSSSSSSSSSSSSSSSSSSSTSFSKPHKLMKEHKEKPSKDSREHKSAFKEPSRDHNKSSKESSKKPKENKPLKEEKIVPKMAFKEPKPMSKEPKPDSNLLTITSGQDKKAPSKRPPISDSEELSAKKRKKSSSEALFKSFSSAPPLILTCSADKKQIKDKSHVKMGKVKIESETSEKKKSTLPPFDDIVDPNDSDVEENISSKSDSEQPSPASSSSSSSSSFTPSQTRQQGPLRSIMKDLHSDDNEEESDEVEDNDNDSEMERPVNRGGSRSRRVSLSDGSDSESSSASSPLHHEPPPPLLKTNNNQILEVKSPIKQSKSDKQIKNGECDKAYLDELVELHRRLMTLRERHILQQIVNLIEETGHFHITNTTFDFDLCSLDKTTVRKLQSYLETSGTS
MITF TRPM1 HTS – activators of MITF-driven TRPM1 promoter reporter, primary screen, cell-based, SK-MEL-5, luciferase, single point; SK-MEL-5 TRPM1-promoter luciferase, 24 h; % of positive control, neutral wells = 0; activation, % at 12.5 µM; 300,000 tested, 0.75% active;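 active means mean activation of at least 80% with every replicate also reaching 80%; inconclusive means mean reaches 80% but some replicate falls short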
FGF22 binding – binders of human FGF22 protein, primary screen, FGF22 synaptogenesis inhibitor project, biophysical, thermal shift, single point. 340,000 tested, 1.5% active. AID 651658, 2012. activity (Tm shift, normalised), % at 9.99 µM. recombinant FGF22 thermal shift, SYPRO orange fluorescence; percent of sucrose octasulfate shift, DMSO zero. Fibroblast growth factor 22 (Homo sapiens), Q9HCT0;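 active means mean Tm shift, scaled 0 neutral to 100 positive control, at about 1.3% or above, every replicate too, limit read from the data; inconclusive means no clear call, values can overlap the other calls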
Target sequence (Q9HCT0 whole entry, looked up): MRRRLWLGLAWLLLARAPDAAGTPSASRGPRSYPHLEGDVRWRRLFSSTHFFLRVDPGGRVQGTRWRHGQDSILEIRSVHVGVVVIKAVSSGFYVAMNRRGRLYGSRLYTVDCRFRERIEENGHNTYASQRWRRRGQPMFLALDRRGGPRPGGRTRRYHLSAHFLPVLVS
SMARCA2 act – SMARCA2 (BRM) function activators, primary screen, cell-based, luminescence, high throughput; MG213 cells, MMTV-luciferase reporter, dexamethasone, overnight; AID 652017, 2013; activation, % at 9.1 µM; 370,000 tested, 1% active; in the data active means activation above about 7.8%
Wnt bcat act – Wnt/beta-catenin pathway activators, primary screen, cell-based, plate reader, single point; Wnt/beta-catenin reporter cell assay, activator; activation, % at 9.35 µM; 300,000 tested, 1.2% active; AID 743398, 2014; in the data active means activation above about 30%, passing the limit was not always enough; inconclusive means no clear call, values can overlap the other calls
esBAF inh – Bmi1 luciferase reporter increase in mESCs, primary screen, esBAF inhibitor project, mouse ES cells, Bmi1 luciferase knock-in, single point | 350,000 tested, 2% active | AID 602393, 2012 | reporter increase, % at 12.5 µM | 24 h; 100% = twice the neutral-well signal; in the data active means activation above about 40%; inconclusive means no clear call, values can overlap the other calls;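 further: a rise in the Bmi1 reporter signal indicates esBAF inhibition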
AlphaScreen intf – AlphaScreen signal interference counter-screen, dose response, artefact control, biochemical, cherry-picked samples, luminescence; AID 720494, 2013; shares compounds with AF4-AF9 inh; 530 tested, 45% active; AC50, µM (highest dose often 12 µM); cut-off not given, nearly all actives have AC50 up to about 14 µM
SMARCA2 conf – SMARCA2 (BRM) function activators, confirmation, cell-based, luminescence, triplicate | shares compounds with SMARCA2 act | activation, % at 9.1 µM | 3,500 tested, 30% active | MG213 cells, MMTV-luciferase with dexamethasone, overnight; MG213 cells expressing E1A, Rb sequestered; DMSO wells 0%, reference activator 100%;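 active means activation above its plate's cutoff, the mean activation of tested wells plus 3 SD, cut at about 7.9% in these data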
GAL4-VP16 Luc – GAL4-VP16 luciferase reporter activation, counter-screen for SMARCA2 (BRM) activator project, cell-based, pG5luc, luminescence, high throughput. shares compounds with SMARCA2 act. activation, % at 9.1 µM. 3,500 tested, 41% active. HEK293 GAL4-VP16 pG5luc reporter; scaled: DMSO wells 0%, SAHA wells 100%;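 active means activation above the solvent-only control well mean plus 3 SD, averaged across control plates, cut at about 5.2% in these data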
A number is an active result; – = inactive; ? = inconclusive; · = no result given. Compounds with a hit are over-represented: about 4.3% of the library has one in this group of screens.

SMILES | AF4-AF9 inh | MITF TRPM1 HTS | FGF22 binding | SMARCA2 act | Wnt bcat act | esBAF inh | AlphaScreen intf | SMARCA2 conf | GAL4-VP16 Luc
COc1ccc(N2CCN(C(=O)C3CCCN(S(=O)(=O)c4c(C)noc4C)C3)CC2)cc1 (stereo not drawn) | 27.8 | – | – | – | – | · | – | · | ·
COc1ccc(CNC(=O)Nc2ccccc2)cc1 | – | – | – | – | – | – | · | · | ·
Cc1cc(Cl)cc2c(N=Nc3ccccc3C(=O)O)c(O)[nH]c12 | – | – | – | – | – | – | · | · | ·
CCN(CC)CCCNc1ccc2ncn3c4ccc(O)cc4c(=O)c1c23 | – | – | – | 8.1 | – | · | – | 34 | –
COc1cc(/C=C2\Oc3cc(O)ccc3C2=O)ccc1O | – | – | – | 10 | – | 46 | · | 18 | 10
COc1ccc2c(c1)CCc1c(C(=O)NCc3cccnc3)noc1-2 | – | – | – | 10 | – | – | · | – | 6.4
C[C@H](CO)N1C[C@H](C)[C@@H](CN(C)C(=O)NC2CCCCC2)Oc2ccc(NS(C)(=O)=O)cc2CC1=O | – | · | – | · | · | – | · | · | ·
ClCc1nnc(-c2cc3c(s2)CCCC3)o1 | – | – | – | 11 | – | · | · | – | –
Cc1nccc(-c2ccc3c(c2)OCO3)n1 | – | – | – | – | – | · | · | · | ·
O=C(c1ccc(Br)cc1)c1cn[nH]c1-c1ccccc1O | – | – | – | – | – | – | · | · | ·
COc1ccc(-c2cc(NC=O)c3ncc(-c4ccc(OC)c(OC)c4)n3c2)cc1 | – | · | – | – | – | – | · | · | ·
CC(=Nc1ccc(C)cc1C)c1sc2ccccc2c1O | 32 | – | – | 15 | – | · | – | – | 11
Cc1cccc(N=NC(=S)NNc2cccc(C)c2)c1 | 36 | – | – | 8.7 | – | 52 | 1µM | – | 9.1
CCOC(=O)Cc1csc(NC(=O)c2ccc(C)cc2)n1 | – | – | – | – | – | · | · | · | ·
CCN1CCC2(CCN(C(=O)c3cc(COc4cc(C)ccc4C)on3)C2)C1 (stereo not drawn) | – | – | – | – | – | – | · | · | ·
COc1ccc(C(Nc2cc(C)ccn2)c2ccc3ccc(C)nc3c2O)cc1 (stereo not drawn) | – | – | – | 10.3 | – | – | · | – | –
COc1ccc(NS(=O)(=O)c2cccc(C(=O)NNC(=O)CNC(=O)c3ccccc3F)c2)cc1 | – | – | · | 8.2 | – | – | · | – | –
O=c1c(Cl)c(Nc2cccc(Cl)c2)cnn1-c1nc2ccccc2s1 | · | – | · | – | – | · | · | · | ·
CN1CCN(C(c2ccc(Cl)cc2)c2cc(Cl)c3cccnc3c2O)CC1 (stereo not drawn) | 85.3 | – | – | – | – | – | 2.17µM | · | ·
Cc1ccc(S(=O)(=O)N(C)C[C@@H]2OCCCC[C@@H](C)Oc3ccc(NC(=O)c4ccncc4)cc3C(=O)N([C@@H](C)CO)C[C@@H]2C)cc1 | – | · | · | · | · | – | · | · | ·
Oc1ccc(Cl)cc1CNc1ccc(Br)cn1 | · | – | · | 9.9 | · | 75.4 | · | 11.1 | 10.2
Nc1c(C(=O)NC2CCCC2)sc2nc(-c3cccs3)ccc12 | · | – | · | – | · | · | · | · | ·
COc1ccc(NC(=O)c2oc3ccccc3c2C)cn1 | – | – | – | 9.8 | – | 43 | · | 9.7 | 5.4
Cc1cc(OCC(=O)Nc2cnn(CCCC(=O)O)c2)ccc1[N+](=O)[O-] | – | – | – | – | – | · | · | · | ·
C/C=C/c1cccc(-c2nc(C(=O)NCc3ccccc3)cc3c2[C@H](CCO)N([S@@](=O)C(C)(C)C)C3)c1 | – | · | – | · | · | – | · | · | ·
SMILES | AF4-AF9 inh | MITF TRPM1 HTS | FGF22 binding | SMARCA2 act | Wnt bcat act | esBAF inh | AlphaScreen intf | SMARCA2 conf | GAL4-VP16 Luc
O=C(N[C@@H]1C=C[C@@H](CC(=O)N2CCOCC2)O[C@H]1CO)c1cccc(F)c1 | – | · | – | · | · | – | · | · | ·
N#C/C(N=Nc1ccccc1O)=N\Nc1ccccc1O | 34 | – | – | – | – | – | 8.5µM | · | ·
CN=c1scc(-c2cccs2)n1/N=C/c1ccccc1O | 31 | – | – | – | – | · | – | · | ·
CN1CCN(C(c2ccc(C(F)(F)F)cc2)c2cc(Cl)c3cccnc3c2O)CC1 (stereo not drawn) | 81.5 | · | – | – | – | · | 2.06µM | · | ·
C[C@@H]1CN([C@@H](C)CO)C(=O)c2cc(-c3cccc(F)c3)cnc2O[C@@H]1CN(C)C(=O)c1cccc(F)c1 | – | · | – | · | · | – | · | · | ·
c1ccc2c(Nc3ccc4c(c3)OCCO4)c3c(nc2c1)CCCC3 | – | – | – | – | – | · | – | · | ·
N#Cc1cnc2cc(-c3ccccc3)nn2c1N | – | · | · | – | – | – | · | · | ·
C[C@H](CO)N1C[C@H](C)[C@@H](CN(C)S(C)(=O)=O)Oc2c(NC(=O)Nc3ccc(F)cc3)cccc2C1=O | – | · | – | · | · | – | · | · | ·
CN(C)CC(=O)Nc1ccc2c(c1)[C@@H]1C[C@@H](CC(=O)N3CCc4ccccc4C3)O[C@H](CO)[C@@H]1O2 | – | · | – | · | · | – | · | · | ·
C(=C\c1ccc2ccccc2n1)/c1ccccc1 | ? | – | – | – | – | – | – | · | ·
Nc1cc(=O)[nH]c(SCc2nnnn2-c2ccc(Cl)cc2)n1 | – | – | – | 9.4 | – | – | · | – | –
C#CCOCCOCCOCCNc1nc(N2CCN(C(=O)[C@H]([C@@H](C)CC)n3cc(CCCN=C(N)N)nn3)CC2)nc(N2CCN(C(=O)[C@H](CCCCN)n3cc(CCCC)nn3)CC2)n1 | 28.5 | – | – | – | – | – | – | · | ·
COc1cccc(CNC(=O)C[C@H]2CC[C@@H](NC(C)=O)[C@H](CO)O2)c1 | – | · | – | · | · | – | · | · | ·
CCCc1noc(-c2cccc([N+](=O)[O-])c2)n1 | – | – | – | – | – | · | · | · | ·
COc1ccc(NC(=O)Nc2ccc3c(c2)C(=O)N([C@@H](C)CO)C[C@H](C)[C@H](CN(C)C(=O)C2CCCCC2)OCCCC[C@H](C)O3)cc1 | – | · | – | · | · | – | · | · | ·
Cc1ccc2c(c1)c1c3n2CCCN(Cc2ccccc2)C3CCC1 (stereo not drawn) | 32 | – | – | – | – | – | – | · | ·
CCN(CC)c1ccc(N=Cc2ccc([N+](=O)[O-])o2)cc1 | 45.8 | – | – | – | – | · | – | · | ·
COc1ccc(S(=O)(=O)N2CCCCC2)cc1NC(=O)c1ccccc1 | – | – | – | – | – | · | · | · | ·
CN1C(=O)c2cc(NC(=O)C3CC3)ccc2OC[C@@H]2O[C@H](CC(=O)NCC3CCCCC3)CC[C@H]21 | – | · | – | · | · | – | · | · | ·
CN(C)CCNC(=O)c1cccc(-c2cc(NC=O)c3ncc(-c4cccc(C(F)(F)F)c4)n3c2)c1 | 36 | · | – | 34 | – | – | – | 29 | –
